Calls of active or inactive are those of the source.

Experiment [1] concerns Plasmodium falciparum Sir2 (PF13_0152, Sir2A). Description: Plasmodium falciparum Sir2A binding compounds – biochemical, small-molecule microarray, 635 nm fluorescence, primary screen (AID 1098).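 Note: score merges spot fluorescence intensity with its signal-to-noise ratio.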 The note with it: fluorescence 635 nm, higher = more signal.
Experiment [2] in a line: probe aDKK1 binding to arrayed compounds – biochemical, biotinylated probe, 635/667 nm fluorescence, primary screen (AID 1099).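 Note: score merges 667nm spot fluorescence with signal to noise across triplicate slides.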 The note with it: small-molecule microarray, higher = more signal.
Experiment [3] can be described thus: probe aCHRDL2 binding to arrayed compounds – biochemical, biotinylated probe, 635/667 nm fluorescence, primary screen (AID 1100). The note with it: small-molecule microarray, higher = more signal.
A short description of experiment [4]: change in splice reporter luminescence, either direction, cell-based, HEK293, spliceosome inhibition project, primary screen (AID 1101).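 Note: HEK293 cells carrying a splicing-competent luciferase reporter gene; test concentration not given here.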 The note with it: HEK293 splicing luciferase reporter, 24 h, higher = more signal, called active from +8 up or from −8 down.
Experiment [5] addresses Fibroblast growth factor 10 (Homo sapiens) (UniProt O15520). Description: compounds binding fibroblast growth factor 10 – biochemical, small-molecule microarray, 635 nm fluorescence, primary screen (AID 1102). The note with it: FGF10 binding, fluorescence 635 nm, higher = more signal.
Experiment [6] deals with glycogen synthase kinase-3 (GSK3A per assay name; protocol says GSK3B). Description: compounds binding glycogen synthase kinase-3 – biochemical, small-molecule microarray, 635 nm fluorescence, GSK3A, primary screen (AID 1103). Note: the record names both GSK3A and GSK3B. Particulars: fluorescence 635 nm, higher = more signal.
The target in experiment [7] is Epidermal growth factor receptor (Homo sapiens) (UniProt P00533). Put plainly: compounds binding epidermal growth factor receptor – biochemical, small-molecule microarray, 635 nm fluorescence, primary screen (AID 1104).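 Note: score merges 667 nm emission intensity with spot signal to noise over triplicate slides.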 The note with it: EGFR binding, higher = more signal.
Sequence of Epidermal growth factor receptor (Homo sapiens) (P00533 whole entry, looked up): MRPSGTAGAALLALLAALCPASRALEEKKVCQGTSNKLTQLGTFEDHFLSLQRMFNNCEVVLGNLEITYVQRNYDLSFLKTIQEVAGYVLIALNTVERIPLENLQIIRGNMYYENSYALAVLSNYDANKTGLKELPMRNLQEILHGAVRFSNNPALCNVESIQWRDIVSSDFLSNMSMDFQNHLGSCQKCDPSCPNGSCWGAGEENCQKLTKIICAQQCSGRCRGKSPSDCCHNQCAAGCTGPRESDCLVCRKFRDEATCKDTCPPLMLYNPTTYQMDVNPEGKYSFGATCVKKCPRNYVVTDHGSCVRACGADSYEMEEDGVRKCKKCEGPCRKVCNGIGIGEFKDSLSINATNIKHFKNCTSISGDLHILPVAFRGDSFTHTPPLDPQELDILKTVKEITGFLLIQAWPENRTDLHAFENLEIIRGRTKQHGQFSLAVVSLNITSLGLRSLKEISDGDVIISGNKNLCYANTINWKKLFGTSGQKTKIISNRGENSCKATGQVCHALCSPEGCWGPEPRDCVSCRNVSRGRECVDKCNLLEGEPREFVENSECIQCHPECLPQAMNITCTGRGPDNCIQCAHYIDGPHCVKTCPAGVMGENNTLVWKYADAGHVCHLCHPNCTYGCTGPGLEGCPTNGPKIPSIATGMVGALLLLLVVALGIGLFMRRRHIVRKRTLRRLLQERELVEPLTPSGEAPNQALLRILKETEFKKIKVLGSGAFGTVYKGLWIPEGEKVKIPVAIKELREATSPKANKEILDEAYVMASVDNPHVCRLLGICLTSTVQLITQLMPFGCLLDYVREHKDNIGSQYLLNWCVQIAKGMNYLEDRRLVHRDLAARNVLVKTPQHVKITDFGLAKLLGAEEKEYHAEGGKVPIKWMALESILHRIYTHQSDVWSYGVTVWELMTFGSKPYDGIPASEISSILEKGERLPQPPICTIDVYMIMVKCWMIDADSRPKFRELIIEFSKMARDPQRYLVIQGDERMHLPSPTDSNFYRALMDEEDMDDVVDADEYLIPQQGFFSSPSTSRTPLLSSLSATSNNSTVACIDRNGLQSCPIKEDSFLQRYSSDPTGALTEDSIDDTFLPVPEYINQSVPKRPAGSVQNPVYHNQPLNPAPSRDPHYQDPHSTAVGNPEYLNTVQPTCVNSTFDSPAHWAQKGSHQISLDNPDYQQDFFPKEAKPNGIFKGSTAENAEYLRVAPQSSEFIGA
Experiment [8] has as its target Follistatin-related protein 3 (Homo sapiens) (UniProt O95633). Description: compounds binding follistatin-related protein 3 – biochemical, small-molecule microarray, 635 nm fluorescence, primary screen (AID 1105).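 Note: score merges emission near 667 nm and signal to noise per printed spot across three slides.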 The note with it: FSTL3 binding, higher = more signal.
Experiment [9] has as its target Dickkopf-related protein 1 (Homo sapiens) (UniProt O94907). Put plainly: small molecules binding DKK1 protein – biochemical, small-molecule microarray, 635 nm fluorescence scan, primary screen (AID 1106).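 Note: score merges emission near 667 nm with signal to noise over three replicate slides.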 Particulars: higher = more signal.
Experiment [10] concerns Inhibin beta A chain (activin A). Put plainly: small molecules binding activin A – biochemical, small-molecule microarray, 635 nm fluorescence scan, primary screen (AID 1107).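 Note: mouse activin A protein probed at 4.33 µg/mL on printed slides; score merges bound-protein fluorescence near 667 nm with spot signal-to-noise.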 Particulars: INHBA, higher = more signal.
The test system of experiment [11] is Human papillomavirus type 1a protein E7 (residues 44-93). Description: small molecules binding HPV E7 44-93 – biochemical, small-molecule microarray, residues 44-93, 635 nm fluorescence, primary screen (AID 1108).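 Note: E7 fragment applied at 1 µg/mL in TBST for 1 h at 4 C; score combines spot fluorescence with its signal to noise ratio.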 The note with it: fluorescence 635 nm, higher = more signal.
Experiment [12] in a line: hepatitis C replication reporter changes, two-sided – Huh7 cells, luciferase reporter, HCV replication inhibitor project, primary screen (AID 1109).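 Note: huh7 hepatoma cells harbouring a luciferase neomycin HCV replicon reporter; luciferase luminescence as measure of HCV replicon replication; test concentration not given here.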 Particulars: Huh7 HCV replicon luciferase reporter, 48 h; higher = more signal.
The target of experiment [13] is Left-right determination factor 2 (Homo sapiens) (UniProt O00292). Description: small molecules binding LEFTY2 protein – biochemical, small-molecule microarray, 635 nm fluorescence scan, primary screen (AID 1110). Particulars: higher = more signal.
Sequence of Left-right determination factor 2 (Homo sapiens) (O00292 whole entry, looked up): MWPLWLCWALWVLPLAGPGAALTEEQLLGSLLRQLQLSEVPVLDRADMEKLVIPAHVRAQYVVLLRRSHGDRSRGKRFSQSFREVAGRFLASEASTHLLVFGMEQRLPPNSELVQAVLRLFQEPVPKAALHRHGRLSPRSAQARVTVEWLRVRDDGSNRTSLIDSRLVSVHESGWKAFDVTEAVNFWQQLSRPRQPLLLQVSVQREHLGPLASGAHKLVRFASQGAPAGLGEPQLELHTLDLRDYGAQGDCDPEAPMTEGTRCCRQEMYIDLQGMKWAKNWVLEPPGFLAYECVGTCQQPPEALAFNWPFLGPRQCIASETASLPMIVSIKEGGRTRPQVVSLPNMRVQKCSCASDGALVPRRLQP
Experiment [14] has as its target Calmodulin-1 (Homo sapiens) (UniProt P0DP23). Description: small molecules binding calmodulin-1 with EGTA – biochemical, small-molecule microarray, Cy5-labelled CALM1, profiling panel (AID 1111).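 Note: labelled calmodulin applied in Tris saline Tween buffer holding calcium plus EGTA and DTT.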 Particulars: Cy5-CALM1 binding fluorescence, higher = more signal.
For experiment [15] the target is unchanged. Description: small molecules binding Ca-loaded calmodulin-1 – biochemical, small-molecule microarray, Cy5-labelled CALM1, plus calcium, artefact control for SMM control-protein annotation, profiling panel (AID 1112).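 Note: score merges spot fluorescence with signal to noise from triplicate slides.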 Particulars: Cy5-CALM1 binding fluorescence, higher = more signal.
Experiment [16] in a line: probe aWnt5a binding to arrayed compounds – biochemical, biotinylated probe, 635/667 nm fluorescence, primary screen (AID 1113).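 Note: score merges 667 nm fluorescence intensity with signal-to-noise per printed feature.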 Particulars: small-molecule microarray, higher = more signal.
A short description of experiment [17]: probe aShh binding to arrayed compounds – biochemical, biotinylated probe, 635/667 nm fluorescence, primary screen (AID 1114).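 Note: probe is biotin-labelled aShh protein from a stem cell growth factor screen; measures binding of labelled protein to compounds printed on the slide; score merges feature fluorescence at 667 nm with signal-to-noise.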 The note with it: small-molecule microarray, higher = more signal.
A short description of experiment [18]: probe aNog binding to arrayed compounds – biochemical, biotinylated probe, 635/667 nm fluorescence, primary screen (AID 1115).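 Note: probe is biotinylated aNog protein used at 0.15 µg/mL for 1 h at 4 C; z-score combines 667 nm fluorescence of each spot with its signal to noise.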 Particulars: small-molecule microarray, higher = more signal.
Experiment [19] addresses Torsin-1A-interacting protein 1 (Homo sapiens) (UniProt Q5JTV8). Description: compound microarray binding of lysate hLAP1 – cell lysate, small-molecule microarray, COS7 lysate, 635/667 nm fluorescence, primary screen (AID 1116). The note with it: 635 nm fluorescence, higher = more signal.
For experiment [20], the target named is Alpha-bungarotoxin (Bungarus multicinctus) (UniProt P60615). Description: compounds binding labelled alpha-BTX control protein – biochemical, small-molecule microarray, Alexa647 label, 635/667 nm fluorescence, artefact control for SMM control protein annotation, profiling panel (AID 1117). Particulars: alpha-BTX-A647 binding fluorescence, higher = more signal.
Sequence of Alpha-bungarotoxin (Bungarus multicinctus) (P60615 whole entry, looked up): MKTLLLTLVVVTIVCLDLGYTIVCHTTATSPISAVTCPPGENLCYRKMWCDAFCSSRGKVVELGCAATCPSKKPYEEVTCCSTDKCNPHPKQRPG

Sequence of Dickkopf-related protein 1 (Homo sapiens) (O94907 whole entry, looked up): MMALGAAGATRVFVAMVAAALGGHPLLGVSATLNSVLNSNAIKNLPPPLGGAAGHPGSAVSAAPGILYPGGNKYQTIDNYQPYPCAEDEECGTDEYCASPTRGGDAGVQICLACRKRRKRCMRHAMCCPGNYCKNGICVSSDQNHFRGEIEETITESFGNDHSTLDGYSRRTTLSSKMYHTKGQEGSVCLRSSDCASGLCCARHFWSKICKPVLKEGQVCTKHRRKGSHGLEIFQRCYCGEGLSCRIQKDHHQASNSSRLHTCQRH
Sequence of Torsin-1A-interacting protein 1 (Homo sapiens) (Q5JTV8 whole entry, looked up): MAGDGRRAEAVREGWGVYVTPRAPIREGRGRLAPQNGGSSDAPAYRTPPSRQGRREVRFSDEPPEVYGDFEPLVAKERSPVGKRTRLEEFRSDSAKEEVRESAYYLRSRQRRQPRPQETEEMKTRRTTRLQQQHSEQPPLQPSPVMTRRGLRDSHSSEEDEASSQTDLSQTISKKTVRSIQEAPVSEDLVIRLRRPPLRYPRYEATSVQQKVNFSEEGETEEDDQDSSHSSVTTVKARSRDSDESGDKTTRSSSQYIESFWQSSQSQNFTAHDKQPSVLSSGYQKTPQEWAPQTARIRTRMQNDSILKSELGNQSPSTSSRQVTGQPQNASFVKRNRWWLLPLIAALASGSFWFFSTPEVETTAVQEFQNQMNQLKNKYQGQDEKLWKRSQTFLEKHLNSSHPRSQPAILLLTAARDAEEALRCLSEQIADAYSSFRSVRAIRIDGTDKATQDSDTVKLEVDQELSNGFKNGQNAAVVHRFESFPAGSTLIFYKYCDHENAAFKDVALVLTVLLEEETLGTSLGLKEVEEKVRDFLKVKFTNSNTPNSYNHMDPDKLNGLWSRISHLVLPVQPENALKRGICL
Sequence of Follistatin-related protein 3 (Homo sapiens) (O95633 whole entry, looked up): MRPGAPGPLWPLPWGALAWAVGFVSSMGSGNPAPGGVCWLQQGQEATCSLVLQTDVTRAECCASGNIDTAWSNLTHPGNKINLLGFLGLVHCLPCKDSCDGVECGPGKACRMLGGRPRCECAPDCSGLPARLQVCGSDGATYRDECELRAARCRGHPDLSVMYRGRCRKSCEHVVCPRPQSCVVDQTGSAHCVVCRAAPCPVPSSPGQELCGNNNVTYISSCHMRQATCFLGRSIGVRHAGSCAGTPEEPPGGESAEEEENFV
Sequence of Fibroblast growth factor 10 (Homo sapiens) (O15520 whole entry, looked up): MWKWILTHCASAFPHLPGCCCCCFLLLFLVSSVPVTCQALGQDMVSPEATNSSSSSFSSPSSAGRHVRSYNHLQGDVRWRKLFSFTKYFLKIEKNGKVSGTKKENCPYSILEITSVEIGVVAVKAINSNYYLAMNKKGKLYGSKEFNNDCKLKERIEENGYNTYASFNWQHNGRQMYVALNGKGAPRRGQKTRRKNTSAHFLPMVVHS

As for `COc1ccc([Si](C)(C)[C@@H]2[C@@H](CC(=O)N3Cc4ccccc4C[C@H]3CO)O[C@]3(C(=O)N(C)c4c(Br)cc(C)cc43)[C@H]2C)cc1`, the composite z-score in [1] is 0.859; in [2] it was -0.0347; in [3] it was -0.311; in [5], 1.33; in experiment [6], 0.954; in experiment [7], 0.968. For the same molecule, the composite z-score in experiment [8] stood at 1.08; in experiment [9], 0.685; in experiment [10], 1.13; in experiment [11], 1.37; in [13], 0.637; in [14], 0.0208. The composite z-score in experiment [15] is 0.235; in [16], 0.0078; in experiment [17], -0.0793; in experiment [18], -0.454; in experiment [19] it was 0.418; in experiment [20], 1.01. Also, the figures for the z-score in experiment [4] and in experiment [12] were -2.12 (inactive) and -4.43, respectively.

With `COc1cc(CO)cc(I)c1O[C@H]1C=C(C(=O)NCCO)C[C@@H](N(CCN2CCOCC2)C(=O)C2CCOC2)[C@@H]1O` (stereo not given in full), the composite z-score in experiment [1] was 0.505; in [2], -0.424; in experiment [3] it was -0.544; in [5], 1.29; in experiment [6], 0.437; in experiment [7], -0.0432. Besides, the composite z-score in experiment [8] is 0.742; in experiment [9] it was 0.507; in [10], -0.584; in experiment [11] it was -0.923; in experiment [13] it was 0.897; in experiment [14], -0.0002. For the same molecule, the composite z-score in experiment [15] is -0.543; in experiment [16] it was -0.247; in [17] it was 0.0639; in [18] it was -0.281; in experiment [19] it was 0.085; in [20], 0.0392. The z-score in experiment [4] was -0.145 (inactive); in experiment [12] it was -0.282.

Consider `C=CCN1C(=O)[C@]2(O[C@H](CCO)[C@@H]([Si](C)(C)c3ccc(OC)cc3)[C@@H]2C)c2cc(N3CCCCC3=O)ccc21`, for which the composite z-score is 0.914 in experiment [1]; 0.0375 in experiment [2]; 0.0217 in [3]; 0.849 in [5]; 0.549 in [6]; 0.286 in [7]. In addition, the composite z-score turned out to be 0.918 in experiment [8]; 0.147 in experiment [9]; 0.247 in experiment [10]; 1.44 in experiment [11]; 0.0651 in experiment [13]; 0.856 in [14]. Further, the composite z-score in experiment [15] is 0.352; in experiment [16], -0.0977; in experiment [17], 0.147; in experiment [18], 0.431; in experiment [19], 0.957; in experiment [20], 1.19. Further, the z-score is -1.69 (inactive) in experiment [4] and -4.11 in experiment [12].

On to `CC(C)OC(=O)C=C1C[C@@H](c2ccccc2C(F)(F)F)O[C@@H](c2ccccc2C(F)(F)F)O1`, for which the composite z-score in [1] is 0.192; in experiment [2], -0.0017; in experiment [3], 0.0563; in experiment [5] it was 0.417; in experiment [6], 0.163; in experiment [7] it was 0.337. For the same molecule, the composite z-score is 0.332 in experiment [8]; 0.25 in [9]; 0.266 in experiment [10]; 0.706 in experiment [11]; 0.351 in experiment [13]; -0.21 in experiment [14]. For the same molecule, the composite z-score in experiment [15] was -0.624; in experiment [16] it was -0.13; in experiment [17], -0.2; in [18], 0.0234; in [19] it was -0.281; in experiment [20], 0.497. The values for the z-score in experiment [4] and in experiment [12] were -0.723 (inactive) and -0.384, respectively.

With `C=CCN(Cc1ccccc1)C(=O)C(c1cccs1)N(CCOCCO)C(=O)/C=C\C(=O)O` (stereo not given), the composite z-score in [1] is 0.342; in experiment [2], 0.179; in experiment [3], 0.251; in [5], -2.23; in [6], -0.869; in [7], -2.04. Also, the composite z-score in [8] is -1.27; in experiment [9] it was -2.6; in experiment [10], -2.43; in experiment [11] it was -0.762; in experiment [13] it was -2.24; in experiment [14], -0.512. The composite z-score in experiment [15] is 0.446; in experiment [16], -0.256; in experiment [17], -0.0035; in experiment [18], -0.0712; in [19], -1.45; in experiment [20], -1.82. For the same molecule, the z-score was -1.62 (inactive) in experiment [4] and 0.448 in experiment [12].

These data come from PubChem BioAssay.
